# Several values for one entry are separate records, joined by “and”; a condition that tells them apart may be missing. Equal values may be shown once. Records with an inconclusive call do not appear. A call without a number means that no potency is given here. Activity calls are given as the source filed them. The call rests on the fitted dose curve; in most records, active means well fitted curve in the direction sought with a large enough effect; inconclusive means small, poorly fitted or top-dose-only effect, or another doubt; inactive means no such curve, though single readings can be large; an effect the other way counts as inactive or inconclusive.
# What was measured:
# [1] = qHTS of pediatric cancer cell lines to identify multiple opportunities for drug repurposing: Primary screen for Saos-2 cells (AID 1347097); further: nearly all actives have a fitted effect of over 40% in size; further: potency means the concentration at half of the fitted maximal effect
# Procedure, shortened: (§1)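 Following a 5-hour attachment period, cells at 500-1,000/well received compounds and were cultured for 48 hours. CellTiter-Glo was added and luminescence read to estimate viable, metabolically active cells.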
# [2] = qHTS of pediatric cancer cell lines to identify multiple opportunities for drug repurposing: Primary screen for SK-N-SH cells (AID 1347098); further: nearly all actives have a fitted effect of over 65% in size; further: potency means the concentration at half of the fitted maximal effect
# Procedure, shortened: (§2)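 Cells (500-1,000/well) rested 5 h, then received compounds for 48 h; metabolically active cells were measured by CellTiter-Glo luminescence. Final concentrations spanned up to 46 µM (MIPE, 11-point) or 0.59 nM-46 µM (NPC, 8-point) in primary screens, 11-point in follow-ups.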
# [3] = qHTS of pediatric cancer cell lines to identify multiple opportunities for drug repurposing: Primary screen for LAN-5 cells (AID 1347100); further: potency means the concentration at half of the fitted maximal effect
# Procedure, shortened: (§3)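 Cells (500-1,000/well) in growth media were settled 5 h at 37 degrees C, then given compounds for 48 h. Viability was read as CellTiter-Glo luminescence. Primary runs used MIPE at 11 points (0.78 nM-46 µM) and NPC at 8 points (0.59 nM-46 µM); follow-ups used 11 points.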
# [4] = qHTS of pediatric cancer cell lines to identify multiple opportunities for drug repurposing: Primary screen for Rh18 cells (AID 1347102); further: nearly all actives have a fitted effect of over 65% in size; further: potency means the concentration at half of the fitted maximal effect
# Procedure, shortened: as §3
# [5] = qHTS of pediatric cancer cell lines to identify multiple opportunities for drug repurposing: Primary screen for OHS-50 cells (AID 1347103); further: nearly all actives have a fitted effect of over 40% in size; further: potency means the concentration at half of the fitted maximal effect
# Procedure, shortened: as §2
# [6] = qHTS of pediatric cancer cell lines to identify multiple opportunities for drug repurposing: Primary screen for RD cells (AID 1347104); further: nearly all actives have a fitted effect of over 55% in size; further: potency means the concentration at half of the fitted maximal effect
# Procedure, shortened: as §1
# [7] = qHTS of pediatric cancer cell lines to identify multiple opportunities for drug repurposing: Primary screen for MG 63 (6-TG R) cells (AID 1347105); further: nearly all actives have a fitted effect of over 50% in size; further: potency means the concentration at half of the fitted maximal effect
# Procedure, shortened: as §1
# [8] = qHTS of pediatric cancer cell lines to identify multiple opportunities for drug repurposing: Primary screen for control Hh wild type fibroblast cells (AID 1347106);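 further: series mostly up to about 46 µM; a drop in luminescence marks cytotoxicity and a rise apparent proliferation; nearly all actives have a fitted effect of over 55% in size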
# Procedure, shortened: as §3
# [9] = qHTS of pediatric cancer cell lines to identify multiple opportunities for drug repurposing: Primary screen for NB1643 cells (AID 1347099); further: nearly all actives have a fitted effect of over 50% in size; further: potency means the concentration at half of the fitted maximal effect
# Procedure, shortened: as §1
# [10] = qHTS of pediatric cancer cell lines to identify multiple opportunities for drug repurposing: Primary screen for BT-12 cells (AID 1347101); further: nearly all actives have a fitted effect of over 25% in size; further: potency means the concentration at half of the fitted maximal effect
# Procedure, shortened: as §2
Compound,Potency [1],Potency [2],Potency [3],Potency [4],Potency [5],Potency [6],Potency [7],Potency [8],Potency [9],Potency [10]
CNCCCC12CCC(c3ccccc31)c1ccccc12,26.4 µM (active),13.7 µM (active),inactive,18.8 µM (active) and 18.7 µM (active),27.6 µM (active) and 24.3 µM (active),29.6 µM (active),16.8 µM (active),inactive,–,–
CS(=O)(=O)CCNCc1ccc(-c2ccc3ncnc(Nc4ccc(OCc5cccc(F)c5)c(Cl)c4)c3c2)o1,29.6 µM (active),9.7 µM (active),16.6 µM (active),20.9 µM (active),–,1.32 µM (active) and 26.6 µM (active),5.9 µM (active),inactive,–,–
Cc1ccc(-c2cc(C(F)(F)F)nn2-c2ccc(S(N)(=O)=O)cc2)cc1,16.8 µM (active),inactive,inactive,inactive,–,–,inactive,–,inactive,inactive
COC(=O)Nc1nc2ccc(C(=O)c3cccs3)cc2[nH]1,4.7 nM (active) and 94.4 nM (active),inactive,3.3 nM (active) and 119 nM (active),inactive,–,–,–,inactive,–,19.3 nM (active) and 347 nM (active)
Clc1ccccc1C(c1ccccc1)(c1ccccc1)n1ccnc1,26.6 µM (active) and 33.2 µM (active),inactive,inactive,inactive,–,18.7 µM (active),inactive,–,–,–
CC(C(=O)O)c1cccc(C(=O)c2ccccc2)c1 (centres undefined),inactive,inactive,inactive,inactive,–,–,inactive,inactive,–,inactive
CC1(CN2CCC(n3c(=O)[nH]c4ccccc43)CC2)OCc2ccccc2-n2cccc21 (centres undefined),inactive,24.4 µM (active),inactive,inactive,–,–,inactive,inactive,inactive,inactive
CC1(C)O[C@H]2CC(=O)OC[C@]23[C@H]2CC[C@@]4(C)[C@H](c5ccoc5)OC(=O)[C@H]5O[C@]54[C@]2(C)C(=O)C[C@@H]13,inactive,inactive,inactive,inactive,–,inactive,inactive,inactive,inactive,inactive
CCCCc1oc2ccccc2c1C(=O)c1cc(I)c(OCCN(CC)CC)c(I)c1,18.7 µM (active) and 26.6 µM (active),8.57 µM (active) and 21.7 µM (active),1.48 µM (active),16.6 µM (active),–,26.4 µM (active) and 26.6 µM (active),–,–,–,4.32 µM (active) and 21.9 µM (active)
CC12CC3CC(C)(C1)CC(N)(C3)C2,inactive,27.1 µM (active),inactive,inactive,–,–,inactive,–,–,inactive
Cc1cn([C@H]2C=C[C@@H](CO)O2)c(=O)[nH]c1=O,inactive,inactive,inactive,inactive,–,inactive,inactive,inactive,inactive,inactive
Fc1ccc([C@@H]2CCNC[C@H]2COc2ccc3c(c2)OCO3)cc1,inactive,inactive,inactive,–,–,–,inactive,inactive,inactive,inactive
CN(Cc1cnc2nc(N)nc(N)c2n1)c1ccc(C(=O)N[C@@H](CCC(=O)O)C(=O)O)cc1,inactive,inactive,0.0526 µM (active),inactive,–,0.0106 µM (active),inactive,–,–,0.0062 µM (active)
Cc1ccc(C(=O)Nc2ccc(S(=O)(=O)O)c3cc(S(=O)(=O)O)cc(S(=O)(=O)O)c23)cc1NC(=O)c1cccc(NC(=O)Nc2cccc(C(=O)Nc3cc(C(=O)Nc4ccc(S(=O)(=O)O)c5cc(S(=O)(=O)O)cc(S(=O)(=O)O)c45)ccc3C)c2)c1,inactive,inactive,inactive,inactive,–,inactive,inactive,inactive,inactive,inactive
CN(C)CCC=C1c2ccccc2C=Cc2ccccc21,29.6 µM (active),27.3 µM (active),inactive,inactive,27.6 µM (active),–,inactive,inactive,inactive,–
CN1CCC(=C2c3ccccc3CC(=O)c3sccc32)CC1,inactive,24.1 µM (active),inactive,inactive,–,–,23.5 µM (active),–,inactive,inactive
CN1CCN(CCCN2c3ccccc3Sc3ccc(Cl)cc32)CC1,0.235 µM (active),24.4 µM (active),9.35 µM (active),–,9.68 µM (active),9.35 µM (active) and 26.6 µM (active),–,inactive,–,6.11 µM (active)
COc1ccccc1OCCNCC(O)COc1cccc2[nH]c3ccccc3c12 (centres undefined),inactive,inactive,inactive,inactive,–,inactive,inactive,inactive,inactive,–
Cc1cc(C(C)(C)C)cc(C)c1CC1=NCCN1,inactive,inactive,inactive,inactive,–,–,inactive,inactive,inactive,inactive
Clc1ccc(C(c2ccccc2Cl)C(Cl)Cl)cc1 (centres undefined),16.8 µM (active) and 18.7 µM (active),inactive,–,inactive,–,–,–,–,inactive,inactive
CC(C)C(=O)Nc1ccc([N+](=O)[O-])c(C(F)(F)F)c1,0.59 µM (active),12.1 µM (active),inactive,inactive,24.6 µM (active) and 432 nM (active),–,–,–,–,11 µM (active)
CC#C[C@]1(O)CC[C@H]2[C@@H]3CCC4=CC(=O)CCC4=C3[C@@H](c3ccc(N(C)C)cc3)C[C@@]21C,2.64 µM (active),0.242 µM (active),16.8 µM (active) and 209 nM (active),–,–,26.6 µM (active) and 662 nM (active),–,inactive,inactive,0.685 µM (active)
Cc1ccccc1N1C(=O)c2cc(S(N)(=O)=O)c(Cl)cc2NC1C (centres undefined),inactive,inactive,inactive,inactive,–,inactive,inactive,inactive,inactive,inactive
Cc1cc(C(C)(C)C)c(O)c(C)c1CC1=NCCN1,inactive,inactive,inactive,inactive,–,–,inactive,–,inactive,inactive
CCOC(=O)C(C)(C)Oc1ccc(Cl)cc1,inactive,inactive,inactive,inactive,inactive,inactive,inactive,inactive,–,inactive
CN1CCN(C2=Nc3cc(Cl)ccc3Nc3ccccc32)CC1,inactive,15.4 µM (active),inactive,inactive,–,–,inactive,inactive,inactive,inactive

Compound,Potency [1],Potency [2],Potency [3],Potency [4],Potency [5],Potency [6],Potency [7],Potency [8],Potency [9],Potency [10]
NCCCCCC(=O)O,inactive,inactive,inactive,inactive,–,inactive,inactive,inactive,inactive,inactive
Nc1ccn([C@H]2CC[C@@H](CO)O2)c(=O)n1,inactive,inactive,inactive,inactive,–,inactive,inactive,inactive,inactive,inactive
CN(C)CCOC(c1ccccc1)c1ccccc1,inactive,inactive,inactive,inactive,–,inactive,inactive,inactive,–,inactive
COc1ccccc1N1CCN(CC(O)COc2cccc3ccccc23)CC1 (centres undefined),–,–,inactive,inactive,–,inactive,inactive,inactive,inactive,inactive
N[C@@H](Cc1c[nH]c2ccc(O)cc12)C(=O)O,inactive,–,inactive,inactive,inactive,inactive,inactive,inactive,inactive,inactive
COc1ccc2c(c1)c(CC(=O)O)c(C)n2C(=O)c1ccc(Cl)cc1,–,–,inactive,inactive,inactive,inactive,inactive,inactive,–,inactive
CS(=O)(=O)Nc1ccc([N+](=O)[O-])cc1Oc1ccccc1,inactive,inactive,–,inactive,inactive,inactive,inactive,inactive,–,inactive
CN1CCC(=C2c3ccccc3C=Cc3ccccc32)CC1,–,24.1 µM (active),–,–,–,–,inactive,inactive,–,–
Cn1ccc2cc3c(cc21)CCN3C(=O)Nc1cccnc1,inactive,–,inactive,inactive,inactive,inactive,inactive,inactive,–,inactive
CN(C)CCCN1c2ccccc2CCc2ccc(Cl)cc21,16.8 µM (active),1.52 µM (active) and 24.4 µM (active),–,–,13.7 µM (active) and 17.4 µM (active),1.48 µM (active),–,–,–,19.3 µM (active) and 15.5 µM (active)
CC(C)NCC(O)c1ccc(O)c(O)c1 (centres undefined),–,inactive,–,–,inactive,–,–,–,–,inactive
O=C1Cc2cc(CCN3CCN(c4nsc5ccccc45)CC3)c(Cl)cc2N1,–,inactive,inactive,inactive,–,–,inactive,inactive,inactive,inactive
CC(COc1ccccc1)N(CCCl)Cc1ccccc1 (centres undefined),–,inactive,inactive,inactive,24.3 µM (active),inactive,inactive,inactive,inactive,9.68 µM (active)
O=C(Nc1ccc([N+](=O)[O-])cc1Cl)c1cc(Cl)ccc1O,2.31 µM (active) and 1.18 µM (active),–,1.3 µM (active) and 935 nM (active),3.72 µM (active),–,3.26 µM (active) and 1.48 µM (active),3.66 µM (active) and 1.18 µM (active),inactive,820 nM (active) and 590 nM (active),1.69 µM (active) and 1.93 µM (active)
Cc1cn([C@H]2C[C@H](N=[N+]=[N-])[C@@H](CO)O2)c(=O)[nH]c1=O,inactive,–,inactive,inactive,–,inactive,inactive,–,–,inactive
CC(CCc1ccc(O)cc1)NCCc1ccc(O)c(O)c1 (centres undefined),18.7 µM (active) and 21.1 µM (active),–,–,20.9 µM (active),–,–,inactive,–,–,–
OCCN1CCN(CCCN2c3ccccc3Sc3ccc(C(F)(F)F)cc32)CC1,–,21.5 µM (active) and 19.4 µM (active),–,–,24.3 µM (active) and 27.6 µM (active),18.7 µM (active),–,–,–,27.3 µM (active)
Nc1nc2c(ncn2COC(CO)CO)c(=O)[nH]1,–,inactive,inactive,inactive,–,inactive,–,inactive,inactive,–
CC(C)(Oc1ccc(C2CC2(Cl)Cl)cc1)C(=O)O (centres undefined),inactive,–,–,inactive,–,inactive,inactive,–,inactive,inactive
O=c1c(O)c(-c2ccc(O)c(O)c2)oc2cc(O)cc(O)c12,–,24.1 µM (active),–,–,–,inactive,inactive,inactive,–,–
NC12CC3CC(CC(C3)C1)C2,inactive,–,inactive,inactive,–,inactive,inactive,–,inactive,inactive
CN1C(C(=O)Nc2ccccn2)=C(O)c2ccccc2S1(=O)=O,inactive,inactive,–,inactive,inactive,inactive,inactive,inactive,–,inactive
O=c1c(-c2ccc(O)cc2)coc2cc(O)cc(O)c12,inactive,–,–,inactive,–,inactive,inactive,inactive,inactive,inactive
O=c1[nH]cc(F)c(=O)[nH]1,inactive,–,7.43 µM (active),inactive,inactive,inactive,inactive,inactive,5.26 µM (active),–
O=C(CCCN1CCC(O)(c2ccc(Cl)cc2)CC1)c1ccc(F)cc1,inactive,–,–,inactive,–,–,inactive,–,inactive,–

# — PubChem BioAssay (NCATS)
